Data published in PubChem BioAssay (NCATS).
Results filed as inconclusive are left out. Calls of active or inactive are those of the source. Calls follow the shape of the dose curve; as a rule, active = well fitted activation curve with a large enough effect; inconclusive = small, poorly fitted or top-dose-only effect; inactive = flat fitted curve, though single readings scatter.

Assay: Cellular Toxicity (caspase-3) Hek293 (AID 664);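 also: cells exposed to compound for 16 h at 37 °C before readout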
Details: HEK293 caspase-3 activation, DMSO = 0%, 100 µM tamoxifen = 100%; series mostly up to 92.2 µM
Description: NIH Chemical Genomics Center [NCGC]
NIH Molecular Libraries Screening Centers Network [MLSCN]
National Institutes of Environmental Health Sciences [NIEHS]
National Toxicology Program [NTP]
We have developed a 1536-well cell-based assay for quantitative high throughput screening (qHTS) against a number of cell lines to determine in vitro caspase 3/7 of small molecules. This particular assay uses the Hek 293 cell line which is derived from human embryonic kidney cells.
NCGC Assay Protocol Summary:
The Caspase-Glo 3/7 assay (Promega) is a homogeneous method to measure caspase-3 and caspase-7 activities in cultured cells. The quantitation of caspase 3/7 activity is based on the cleavage of a peptide-aminoluciferin substrate. After caspase cleaves the substrate the free aminoluciferin is liberated and serves as the substrate of luciferase, which generates the light. The luminescent signal is proportional to amount of caspase 3/7 activity present.
Using the Caspase-Glo 3/7 assay, the amount of caspase 3/7 activity was measured in the Hek 293 cell line with complete culture medium following compound treatment for 16 hours. The assay was performed in opaque white 1536-well plates. In the screen, tamoxifen and doxorubicin were used as positive controls. Library compounds were measured for their ability to cause the activation of caspase 3/7 in the cell line, as reflected by an increase in luminescence signal, in a concentration-dependent manner. Data were normalized to the controls for basal activity (DMSO only) and 100% stimulation (100 uM tamoxifen). AC50 values were determined from concentration-response data modeled with the standard Hill equation.
qHTS protocol for caspase 3/7 assay in Hek 293 cells
[Step] [Parameter] [Value] [Description]
2. Time; 5 hr; 37 °C incubation
4. Controls; 23 nL; Tamoxifen 0.23 uM to 100 uM & Doxorubicin 7.0 pM to 100 uM
5. Time; 16 hr; 37 °C incubation
6. Reagent; 5 uL; Caspase-Glo 3/7 reagent
7. Time; 20 min; Room Temperature
8. Detection; Luminescence; Viewlux plate reader
Keywords: caspase 3/7, apoptosis, Hek 293 cell line, luminescence, NTPHTS, NTPHTS_NCGC, NIEHS, EPA, DSSTox, MLSMR, MLSCN, NIH Roadmap, qHTS, NCGC

SMILES	outcome
NC(=O)N1c2ccccc2C=Cc2ccccc21	inactive
CN=C(NC#N)NCCSCc1nc[nH]c1C	inactive
COc1cc(Cc2cnc(N)nc2N)cc(OC)c1OC	inactive
COC(=O)[C@H]1[C@H]2C[C@@H]3c4[nH]c5cc(OC)ccc5c4CCN3C[C@H]2C[C@@H](OC(=O)c2cc(OC)c(OC)c(OC)c2)[C@@H]1OC	inactive
Nc1ncn([C@@H]2O[C@H](CO)[C@@H](O)[C@H]2O)c(=O)n1	inactive
O=c1[nH]c(=O)n([C@H]2C[C@H](O)[C@@H](CO)O2)cc1Br	inactive
COc1ccc(CN(CCN(C)C)c2ccccn2)cc1	inactive
NC(=Nc1ccccc1)Nc1ccccc1	inactive
CCCCOCCOCCOCc1cc2c(cc1CCC)OCO2	inactive
CCCCNC(=O)NS(=O)(=O)c1ccc(C)cc1	inactive
Nc1nc(N)c2nc(-c3ccccc3)c(N)nc2n1	inactive
